Screening data from PubChem BioAssay.
NCOA3 inh = inhibitors of human steroid receptor coactivator 3 (SRC3). Q9Y6Q9. HEK293 GAL4-SRC3 luciferase reporter, luminescence. inhibition, % at 3.6 µM. actives 0.17% (n = 360,000);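 active means inhibition above a per-campaign cutoff, the mean of all compounds plus 3 SD, cut at about 60% in these data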;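 further: 0% = DMSO-treated cells and 100% = gossypol-treated cells at 36 µM; higher means less SRC3-driven luciferase light from the GAL4 reporter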
Target sequence (Q9Y6Q9 whole entry, looked up, the tested form may be a part): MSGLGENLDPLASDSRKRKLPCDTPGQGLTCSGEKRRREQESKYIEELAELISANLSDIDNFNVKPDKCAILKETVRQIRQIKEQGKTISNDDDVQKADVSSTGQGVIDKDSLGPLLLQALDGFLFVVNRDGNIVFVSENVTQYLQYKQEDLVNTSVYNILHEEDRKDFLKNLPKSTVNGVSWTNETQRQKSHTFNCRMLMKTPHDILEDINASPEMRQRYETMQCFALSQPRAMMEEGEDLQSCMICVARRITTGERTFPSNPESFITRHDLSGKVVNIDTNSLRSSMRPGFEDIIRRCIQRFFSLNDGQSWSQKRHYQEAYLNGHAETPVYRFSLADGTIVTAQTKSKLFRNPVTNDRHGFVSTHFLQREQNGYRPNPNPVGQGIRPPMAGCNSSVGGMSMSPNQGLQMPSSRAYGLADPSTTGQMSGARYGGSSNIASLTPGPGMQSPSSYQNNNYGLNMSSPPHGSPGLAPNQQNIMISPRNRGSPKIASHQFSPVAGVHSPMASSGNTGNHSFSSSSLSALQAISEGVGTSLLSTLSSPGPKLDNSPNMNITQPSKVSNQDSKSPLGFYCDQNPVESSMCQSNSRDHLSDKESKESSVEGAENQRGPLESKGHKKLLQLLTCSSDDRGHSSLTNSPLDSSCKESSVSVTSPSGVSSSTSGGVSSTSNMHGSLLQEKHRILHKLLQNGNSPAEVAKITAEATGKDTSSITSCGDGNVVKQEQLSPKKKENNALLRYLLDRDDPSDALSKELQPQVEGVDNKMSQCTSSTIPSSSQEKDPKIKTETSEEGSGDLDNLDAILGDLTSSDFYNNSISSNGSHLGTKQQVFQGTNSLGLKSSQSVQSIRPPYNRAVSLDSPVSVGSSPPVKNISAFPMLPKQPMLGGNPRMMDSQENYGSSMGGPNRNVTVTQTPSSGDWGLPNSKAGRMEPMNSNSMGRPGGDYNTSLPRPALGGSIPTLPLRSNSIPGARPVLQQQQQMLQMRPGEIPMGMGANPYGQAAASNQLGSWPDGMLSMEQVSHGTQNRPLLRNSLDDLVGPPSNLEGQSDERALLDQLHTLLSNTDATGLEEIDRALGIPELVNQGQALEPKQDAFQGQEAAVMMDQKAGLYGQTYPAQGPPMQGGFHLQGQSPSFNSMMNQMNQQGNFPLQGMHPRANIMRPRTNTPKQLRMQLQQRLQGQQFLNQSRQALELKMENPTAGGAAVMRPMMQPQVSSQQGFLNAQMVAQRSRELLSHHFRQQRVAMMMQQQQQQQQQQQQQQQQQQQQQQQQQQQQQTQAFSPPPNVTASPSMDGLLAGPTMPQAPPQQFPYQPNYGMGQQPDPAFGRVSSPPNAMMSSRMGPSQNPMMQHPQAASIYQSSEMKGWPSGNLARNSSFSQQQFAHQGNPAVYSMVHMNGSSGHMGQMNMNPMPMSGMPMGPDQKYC
COUP-TFII inh = NR2F2 (human) inhibition, primary screen; P24468; actives 0.7% (n = 370,000); inhibition, % at 8.6 µM; HEK293T NGFI-A luciferase reporter, luminescence;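 active means inhibition above a per-plate cutoff, mean inhibition of test wells between control levels plus 3 SD, cut at about 38% in these data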;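 further: cells cotransfected with COUP-TFII expression vector driving the NGFI-A reporter; 0% = median of COUP-TF2 test wells and 100% = reporter-only cells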
SRC1 inh = inhibits human SRC1 coactivator; Q15788; actives 0.12% (n = 360,000); inhibition, % at 3.6 µM; HEK293 GAL4-SRC1 luciferase reporter, luminescence; AID 588354;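 active means inhibition above the campaign mean plus 3 SD, with each screening campaign given its own cutoff, cut at about 60% in these data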;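 further: 0% = DMSO treated cells and 100% = gossypol at 36 µM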
NCOA2 inhibitor = inhibits human steroid receptor coactivator 2; HEK293 GAL4-SRC2 luciferase reporter, luminescence; inhibition, % at 9 µM; actives 0.17% (n = 370,000);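 active means inhibition above the mean inhibition of all tested compounds plus 3 SD, set per campaign, cut at about 52% in these data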;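 further: 0% = DMSO treated cells and 100% = cells given Gossypol at 36 µM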
NR5A2 inv ag = NR5A2 inverse agonism in reporter assay; HEK293T StAR-luciferase reporter, LRH-1 transfected, 24 h; actives 0.13% (n = 360,000); O00482; inhibition, % at 3.6 µM;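 active means inhibition above the mean inhibition of all tested compounds plus 3 SD, cut at about 73% in these data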;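 further: 0% = DMSO wells and 100% = reporter-only cells lacking LRH-1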
Gal4-VP16 ctr = counter-screen for COUP-TFII antagonists: inhibitors of VP16; shares compounds with COUP-TFII inh; HEK293 Gal4-VP16 luciferase reporter, luminescence; inhibition, % at 8.5 µM; actives 25% (n = 2,500); AID 687007; in the data active means inhibition above about 13%
NR2F2 inh conf = COUP-TFII (NR2F2) inhibition, confirmation assay; AID 687008; actives 45% (n = 2,500); inhibition, % at 8.5 µM; HEK293 NGFI-A luciferase reporter, luminescence; shares compounds with COUP-TFII inh;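 active means mean inhibition over three repeats above a set limit taken from the earlier primary screen, cut at about 38% in these data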;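 further: 100% = cells given the luciferase reporter alone without the COUP-TF2 vector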
Active calls of the source: *; nt = no result given. Compounds with a hit are over-represented: about 0.81% of the library has one in this group of screens.

SMILES	NCOA3 inh	COUP-TFII inh	SRC1 inh	NCOA2 inhibitor	NR5A2 inv ag	Gal4-VP16 ctr	NR2F2 inh conf
COC(=O)CCC1(C(N)=O)CCC(=O)c2ccccc21 (centres undefined)	-6.0	19.5	-7.4	2.3	-8.7	nt	nt
COc1ccc(NC(=O)COc2ccccc2Cc2ccccc2)cc1S(N)(=O)=O	17.6	43.5*	31.0	-19.4	21.9	-3.1	13.2
O=C(/C=C/c1cccnc1)/C=C/c1cccnc1	-11.9	59.2*	-51.3	52.2*	36.6	37.7*	20.1
COc1ccc(NC(=O)c2cc(-c3ccccc3Cl)on2)cc1	-62.0	-26.2	-31.4	-47.7	-73.3	nt	nt
Cc1cc(NC(=O)Cc2ccccc2)c2ccccc2n1	26.8	58.4*	38.1	33.9	22.4	0.3	39.1*
COc1cc2c(cc1NC(=O)CSCC(=O)O)oc1ccccc12	-9.2	5.2	-4.2	-19.3	14.4	nt	nt
CCc1cc(-c2nnn(CCC3COCCO3)c2CC)cc(CC)c1-c1cn(Cc2ccccc2)nn1 (centres undefined)	7.1	30.1	-6.4	6.2	1.6	nt	nt
COc1cccc(/C=N/Nc2ccc(C(=O)O)cc2)c1O	79.4*	69.1*	75.8*	79.3*	46.0	65.1*	92.1*
CCCCC(=O)NC(c1ccccc1)c1ccc2cccnc2c1O (centres undefined)	66.1*	-5.4	40.4	-11.1	88.7*	nt	nt
C=C(C(=O)c1ccccc1)C(C)C(=C)C(=O)c1ccccc1	41.0	57.6*	17.2	46.8	21.2	47.1*	86.8*
COc1ccc(CCNC(=O)C(=O)NCC2OCCN2S(=O)(=O)c2ccc(Cl)cc2)cc1OC (centres undefined)	2.3	42.4*	-3.3	20.8	12.5	2.8	17.3
O=C(CCCN1C(=O)S/C(=C\c2ccccc2)C1=O)NNC(=O)c1ccccc1O	71.0*	61.1*	59.9	77.7*	42.0	82.3*	86.7*
Cc1[nH]c2ccccc2c1SCc1nnc(SCc2ccc(Cl)cc2)n1C	30.6	10.7	6.8	21.7	-0.9	nt	nt
Cc1sc(-c2ccccn2)nc1OC(=O)c1ccc(Cl)c(Cl)c1	2.5	0.0	-6.4	6.1	-20.6	nt	nt
CCc1cccc(NC(=O)Cc2ccc(OC)c(OC)c2)c1	24.9	39.5*	-1.2	8.4	28.4	11.7	32.0
COC1=CC(=O)c2nc(Cl)ccc2C1=O	58.9	38.4*	63.5*	49.5	76.1*	34.8*	26.4
O=C(CCCNC(=O)c1ccc(Cl)cc1)Nc1cccc(F)c1	-11.9	-24.1	15.5	-2.2	7.9	nt	nt
CCOC(=O)[C@@]12CCCC=C1N(CCc1ccc(Cl)cc1)C(=O)[C@H]2CC(=O)N1CCCCC1	nt	29.8	nt	-3.6	nt	nt	nt
CCCCCCCC[n+]1cccc2c3ccccc3ccc21	81.1*	79.9*	38.4	14.7	88.2*	13.6*	77.3*
CC(=O)/C(N=Nc1ccc2c(c1)OCCO2)=C(\C)O	57.2	68.4*	43.3	45.3	35.2	-121.7	-36.5
CCOC(=O)C1=CCN(S(=O)(=O)c2ccc(C)cc2)C1c1ccc(C(C)C)cc1 (centres undefined)	-3.6	1.2	7.0	-5.9	13.2	nt	nt
Cc1ccc(S(=O)(=O)NC(C(=O)N2CCOCCOCCOCC2)C(C)C)cc1 (centres undefined)	1.5	-4.2	12.6	-22.6	7.0	nt	nt
O=C(CN1CCC(c2nc3ccccc3s2)CC1)NCc1cccs1	17.5	52.9*	12.0	6.0	28.4	-5.1	31.2
COC(=O)c1cn(CCOc2ccc(C)cc2)c2ccccc12	6.2	-8.6	8.9	-1.8	-0.5	nt	nt
CN=c1scc(-c2ccccc2F)n1/N=C/c1ccc[nH]1	91.7*	106.5*	92.3*	90.6*	90.7*	86.0*	107.0*
SMILES	NCOA3 inh	COUP-TFII inh	SRC1 inh	NCOA2 inhibitor	NR5A2 inv ag	Gal4-VP16 ctr	NR2F2 inh conf
CCCCC(=O)NC(c1ccccc1Cl)c1ccc2cccnc2c1O (centres undefined)	73.4*	-8.1	53.9	32.2	60.5	nt	nt
Cc1c(Cl)cnc(NC(=O)COC(=O)c2nn(C)c(=O)c3ccccc23)c1Cl	2.2	-0.9	11.2	-16.5	2.5	nt	nt
O=C(c1ccc(S(=O)(=O)c2ccc(F)cc2)c([N+](=O)[O-])c1)N1CCCCCC1	37.4	42.7*	5.6	39.4	29.6	18.0*	22.2
CC(=O)c1ccc(N2CCN(C(=O)/C=C/c3ccc(S(=O)(=O)NCc4ccco4)cc3)CC2)cc1	25.8	53.5*	12.1	14.5	25.3	-1.2	27.7
COc1ccc2c(c1)C(CC(C)=O)N(c1ccc(-c3cccs3)cc1)C(c1ccsc1)=C2 (centres undefined)	nt	46.7*	nt	0.7	38.1	-14.4	-1.8
Cc1cc(C)[n+]2n1C(=O)C(c1ccccc1)=C2[O-]	-3.7	-0.9	-25.3	-20.5	-6.0	nt	nt
CC1=C(C(=O)N(C(C)C)C(C)C)CC(CC(=O)NC2CC2)C(=O)N1Cc1ccccc1 (centres undefined)	0.2	7.4	11.8	-2.9	-3.4	nt	nt
Cc1ccc2cccc(S(=O)(=O)N3CCCc4ccccc43)c2n1	13.2	38.6*	-5.3	16.5	-4.6	-2.3	14.3
Cc1ccc(-n2c(SCC(=O)c3ccc4ccccc4c3)nnc2-c2cccnc2)cc1	nt	-5.5	nt	-4.0	nt	nt	nt
O=C(NC1CCCCN(Cc2cccc(Cl)c2)C1=O)c1ccc(COc2ccccc2)cc1 (centres undefined)	nt	48.3*	nt	18.5	nt	0.7	36.1
COc1ccc(/C=C/C(=O)Nc2ccccc2C(=O)O)cc1OC	49.0	59.6*	38.4	33.6	36.6	-17.2	35.3
CN1CCN(c2ccc(-c3ccc4ccccc4n3)cc2)CC1	79.5*	89.5*	79.3*	75.6*	73.7*	52.0*	90.5*
COc1ccc(S(=O)(=O)N2CCOC2CNC(=O)C(=O)NCCc2ccc(OC)c(OC)c2)cc1 (centres undefined)	13.6	12.5	12.3	17.0	16.3	nt	nt
CN1CCCC2(CCCN(Cc3nc(Cc4cccc(C(F)(F)F)c4)no3)C2)C1 (centres undefined)	19.6	11.2	-9.8	3.1	4.7	nt	nt
COc1ccc(CC(=O)Nc2cccc(-c3nnc(-c4cccc(C)c4)o3)c2)cc1OC	-6.6	53.3*	-4.0	13.9	-6.7	-20.0	10.9
CCN1C(=O)/C(=C/c2cc(C)n(C)c2C)SC1=Nc1ccc(OC)cc1	-2.7	-2.9	-19.7	-10.2	15.8	nt	nt
C#CCN(C[C@@H]1[C@@H](OC(=O)NCC2CCCCC2)[C@@H](OC(=O)NCC2CCCCC2)Cn2c(=O)ccc(=O)n21)S(=O)(=O)c1ccc(C)cc1	6.8	53.7*	-4.9	31.4	59.0	45.2*	57.2*
